Rows were chosen to be rich in hits. Some 12% of all compounds tested hit in one or more screens of this group.
JMJD2A Tudor inh = inhibitors of human JMJD2A Tudor domain; O75164; 4.4% of 390,000 active; Potency, µM (series often up to 114 µM), for inactives: at the highest dose activity change, negative = inhibition, usual class: inhibitors; AlphaScreen JMJD2A-Tudor / H3K4me3 peptide binding; further: on the % scale 0 is the no-effect control and ±100 the full control effect; nearly all actives have a fitted effect of over 50% in size
Sfp inh = blocks B. subtilis Sfp PPTase activity; Potency, µM, for inactives: largest response in the series, negative = inhibition, hits mostly inhibitors; Q9F4F7; Biochemical Sfp PPTase activity, qHTS; AID 1490; 3.5% of 310,000 active;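 further: the enzyme is Sfp with the accession as filed and its product quenches rhodamine fluorescence; 0% = enzyme reaction without inhibitor and -100% = no enzyme wells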
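After 15 min at room temperature with compound, 15 nM Sfp received 5 uM rhodamine-CoA plus 12.5 uM BHQ-2-ybbR (50 mM Hepes pH 7.6, 10 mM MgCl2). Rate came from the fluorescence difference over 30 min, ex 525/em 598 nm.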
HP1b binding inh = inhibitors of HP1-beta chromodomain binding to methylated histone tails | Potency, µM (top dose mostly 114 µM), for the others: top-dose activity change, negative = inhibition, usual class: inhibitors | AlphaScreen HP1-beta / biotin-H3K9me3 peptide binding | 0.56% of 390,000 active | AID 540317; further: nearly all actives have a fitted effect of over 70% in size
Target sequence (P83916 whole entry, looked up): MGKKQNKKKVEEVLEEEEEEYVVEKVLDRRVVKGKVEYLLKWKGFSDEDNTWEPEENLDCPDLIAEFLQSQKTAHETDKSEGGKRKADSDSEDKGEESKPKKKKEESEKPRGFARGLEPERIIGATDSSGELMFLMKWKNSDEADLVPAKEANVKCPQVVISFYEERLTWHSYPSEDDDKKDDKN
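HP1-beta protein (50 nM final) preincubated 30 min at room temperature with biotinylated H3(1-18)K9me3 peptide (50 nM) in PBS pH 7.4, 0.01% Tween-20, then compound added for 30 min. AlphaScreen streptavidin donor/nickel chelate acceptor beads (10 ug/mL final), 30 min dark, luminescence read.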
G9a block = G9a (human) methyltransferase inhibition; 8.8% of 350,000 active; Q96KQ7; G9a H3K9 monomethylation, AlphaScreen, 2 h; Potency, µM (titrated, usually from 102 µM), without a hit: at the highest dose activity, negative = inhibition, hits mostly inhibitors; further: on the % scale 0 is the no-effect control and ±100 the full control effect; nearly all actives have a fitted effect of over 75% in size
Target sequence (Q96KQ7 913-1193 limits assumed): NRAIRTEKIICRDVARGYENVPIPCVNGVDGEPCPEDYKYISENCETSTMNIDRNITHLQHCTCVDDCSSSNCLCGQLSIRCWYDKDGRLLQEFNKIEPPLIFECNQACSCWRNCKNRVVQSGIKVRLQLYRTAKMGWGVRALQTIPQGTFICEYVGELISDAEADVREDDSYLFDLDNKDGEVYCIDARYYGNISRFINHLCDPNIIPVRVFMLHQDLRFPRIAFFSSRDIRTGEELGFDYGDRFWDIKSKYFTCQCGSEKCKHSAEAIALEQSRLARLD
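G9a (20 nM) was preincubated 15 min with compound, then reacted 2 h at room temperature with 500 nM biotin-H3K9 peptide and 20 µM SAM. Monomethyl-H3K9 detected by AlphaScreen using anti-H3K9me1 antibody.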
PLK1 PBD block = blocks phosphopeptide binding to human PLK1 polo-box domain; 2.8% of 360,000 active; P53350; Plk1 PBD binding of FITC phosphopeptide, fluorescence polarization; Potency, µM, inactives show max response, negative = inhibition, usual class: inhibitors; further: series mostly up to about 57 µM; on the % scale 0 is the no-effect control and ±100 the full control effect; nearly all actives have a fitted effect of over 65% in size
BAZ2B block = BAZ2B (human) inhibition. AlphaScreen BAZ2B-H3K14Ac peptide displacement. AID 504333. 4.4% of 360,000 active. Potency, µM (doses to about 114 µM), for the others: at the highest dose activity change, negative = inhibition, actives largely listed as inhibitors. Q9UIF8; further: on the % scale 0 is the no-effect control and ±100 the full control effect; nearly all actives have a fitted effect of over 60% in size
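Inhibition is scored as reduced AlphaScreen emission. The BAZ2B/b-H3(5-23)K14Ac complex (50 nM each) in PBS pH 7.4, 0.01% Tween-20 meets compound (up to 110 uM) for 30 min at RT before bead addition.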
* marks the source's active call; other numbers are inactive results; ? = inconclusive; . = not tested or not shown; ! = not active in a repeat; [ ] = another dose, or the depositor's remark. The call rests on the fitted dose curve; in most records, active means well fitted curve in the direction sought with a large enough effect; inconclusive means small, poorly fitted or top-dose-only effect, or another doubt; inactive means no such curve, though single readings can be large; an effect the other way counts as inactive or inconclusive. Potency means the concentration at half of the fitted maximal effect.

SMILES	JMJD2A Tudor inh	Sfp inh	HP1b binding inh	G9a block	PLK1 PBD block	BAZ2B block
CC(Sc1nn(-c2ccc(F)cc2)c(=S)s1)C(=O)c1c(N)n(C)c(=O)n(C)c1=O (stereo unspecified)	-19%	.	0%	50µM*	-4%	-13%
COc1cc(/C=N/N2CCN(Cc3ccccc3)CC2)cc(OC)c1OC	.	.	.	.	1%	.
N#Cc1ccc(C(=O)OCC(=O)Nc2ccc(N3CCOCC3)cc2)cc1	-7%	-2%	25%	10µM*	-6%	.
NC(=O)CC(NC(=O)c1ccccc1)c1ccc(NC2CCN(Cc3ccccc3)CC2)c([N+](=O)[O-])c1 (stereo unspecified)	-27%	7%	16%	50µM*	3%	?
COc1cc2c(cc1OC)C(c1ccco1)CC(=O)N2 (stereo unspecified)	-26%	8%	16%	?	6%	1%
Cc1nnc(-c2cccc(Br)c2)c2cn(-c3ccccc3Cl)nc12	-36%	56µM*	11%	13%[12.7 µM]	-3%	-14%
COc1cccc(C(=O)C(CCC#N)c2ccccc2)c1 (stereo unspecified)	.	.	.	.	-8%	.
Cc1ccc(C(=O)NCC(=O)OCC(=O)c2cc(C)n(Cc3ccco3)c2C)cc1	?	10%	?	45µM*	-5%	?
O=C(NCc1ccccc1)N1CCN(c2ccc(Cl)c(Cl)c2)CC1	-11%	22%	19%	17%[59 µM]	-7%	9%
O=C(NCc1ccccc1)N1CCN(c2ccc(F)cc2)CC1	-31%[11.4 µM]	-3%	?	0%[59 µM]	3µM*	-1%
COc1ccc(C(=O)N(Cc2ccccc2)Cc2cccs2)c(O)c1	-34%	.	.	.	.	.
Clc1ccc(C2=NN(c3ccccc3)C(c3ccco3)C2)cc1 (stereo unspecified)	248%	28µM*	379%	.	-3%	14%
Cc1ccc(/C=N/NC(=O)C2(O)c3ccccc3-c3ccccc32)o1	-8%	?	30%	56µM*	-3%	-31%
O=C(CC(=O)Nc1ccccc1C(=O)O)NNC(=O)Cc1ccccc1	?	-21%	16%	.	-8%	-11%
Cc1ccc2[nH]c3nc(CCCn4ccnc4-c4ccccc4)nnc3c2c1	.	7%	.	.	.	.
COc1cc(-c2ccc3ncnc(NCc4cccs4)c3c2)cc(OC)c1OC	-16%	.	.	.	.	.
Cc1c(C(=O)c2ccc(F)cc2)c2ccccn2c1CCc1ccccn1	-30%	-27%	8%	45µM*	-12%	-39%
COc1ccc2cc(C3CC(c4cccs4)=NN3S(C)(=O)=O)c(Cl)nc2c1 (stereo unspecified)	?	14%	-11%	-7%[59 µM]	6.7µM*	0%
COC(=O)[C@H](C)NC(=O)C/C=C\[C@@H](C)CO	.	3%	.	.	.	.
NC(=O)COC(=O)c1ccccc1SCC(=O)NC1CCCCCC1	-7%	-16%	1%	3%	-9%	-6%
C/C(=N\NC(=S)Nc1ccc(C(C)C)cc1)c1ccc2c(c1)OCO2	-29%	0%	-20%	?	-6%	?
O=C(Nc1ccccc1N1CCOCC1)c1ccco1	-8%	13%	5%	17%	-14%	5%
O=C(/C=C/c1ccccc1)Nc1sc2c(c1C(=O)O)CCC2	-18%	11%	16%	50µM*	-15%	-32%
Cn1nnnc1SCC(=O)NC(=O)Cc1ccccc1	?	4%	?	-26%[59 µM]	3µM*	8%
CN1CCN(c2ncnc3c2ncn3[C@H]2CN(Cc3ccc4c(c3)OCO4)C[C@@H](CO)O2)CC1	.	.	.	.	-3%	.
SMILES	JMJD2A Tudor inh	Sfp inh	HP1b binding inh	G9a block	PLK1 PBD block	BAZ2B block
CCCCCSc1nnc2c(n1)OC(c1cccn1C)N(C(C)=O)c1ccccc1-2 (stereo unspecified)	28µM*	-2%	?	?	-3%	?
CC(=O)Nc1ccc(C(=O)NC(C)c2ccc(-n3ccnc3)cc2)cc1 (stereo unspecified)	-5%	21%	17%	27%	4%	-38%
COC(=O)CCCCC1SCC2NC(=O)NC21O (stereo unspecified)	0.89µM*	20%	-95%	8.9µM*	?	2.2µM*
CCOC(=O)CCC(=O)Nc1nnc2n1CCS2	40µM*	.	-7%[57 µM]	13µM*	.	?
CCOC(=O)CSC1=C(C#N)C(c2ccc(Cl)cc2)CC(=O)N1 (stereo unspecified)	-17%	-2%	26%	79µM*	-24%	2%
Cc1ccc(Nc2nc3ccccc3o2)cc1F	11µM*	4%	-3%	6%	3µM*	16%
COC(=O)CSc1nnc(-c2ccc3c(c2)OCO3)n1C	-11%	14%	9%	12%	-9%	5%[57.1 µM]
CC(C)Oc1ccccc1C1CC(=O)Nc2cc3c(cc21)OCO3 (stereo unspecified)	56µM*	3%	-39%	?	-2%	?
COc1ccc(S(=O)(=O)Nc2nnc(CC(C)(C)C)s2)cc1	5%	-3%	4%	35µM*	30µM*	-30%
COc1cc(CNCCc2ccccc2)ccc1OCC(N)=O	-6%	3%	28%	-45%[59 µM]	-8%	-8%
CCOc1ccc(Cl)cc1/C=C1/C(=O)ON=C1C	-6%	50µM*	14%	?	?	?
CC(=O)c1c(O)c(C)c(O)c2c1OC1=CC(=O)C(C(C)=O)C(=O)C12C (stereo unspecified)	.	11%	.	.	.	.
CC(=O)Oc1ccc(C(=O)Nc2cccc(-c3nnc(-c4ccco4)o3)c2)cc1	-20%	-2%	17%	50µM*	-6%	-29%
COc1cc(NC(=O)c2noc3c2CCC3)c(OC)cc1Cl	45µM*	?	?	?	?	50µM*
O=C1Nc2ccccc2/C1=N/N=C/c1cccc(O)c1	?	-7%	-29%	.	3%	-15%
COC(=O)c1[nH]c(C)c(/C(O)=C2\C(=O)C(=O)N(CCN3CCOCC3)C2c2ccccc2OC)c1C (stereo unspecified)	50µM*	-1%	18%	50µM*	-5%	-3%
CN(C)CCCN(C(=O)c1ccc(S(=O)(=O)N2CCOCC2)cc1)c1nc2cc3c(cc2s1)OCO3	-12%	-6%	39%	.	5%	-14%
COc1ccc(-c2cnnc(N/N=C/c3ccc(C)o3)n2)cc1	14µM*	23%	-21%	22%	6µM*	-3%
COc1ccc(S(=O)(=O)CC(=O)Nc2nnc(C(F)(F)F)s2)cc1	5%	3%	34%	14%	2%	-4%
O=C(CN1CCNCC1)NC1CCCCC1	.	10%	.	-6%[12.7 µM]	.	.
Cc1ccccc1S(=O)(=O)Cc1ccc(C(=O)NCc2ccco2)o1	16µM*	14%	-8%	7%	24µM*	-11%
